# The list is not random: actives were taken first. Their share in the collection is about 19%.
# KB-V1 cytotox – qHTS assay for MDR1-selective chemotherapeutics: Primary screen using the drug-selected MDR subline cells KB-V1; Potency, µM (doses to about 46.1 µM), usual class: cytotoxic; AID 1347076, 2019; KB-V1 MDR cells viability, CellTiter-Glo, 72 h; hit rate 3.4% among 400,000; also: nearly all actives have a fitted effect of over 60% in size
#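 Cytotoxicity toward P-gp-expressing KB-V1 cells was determined as loss of CellTiter-Glo luminescence after 72 h at 37 degrees C. Compounds were tested in quantitative HTS format across a concentration range, with curves fitted to normalized data.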
# TDP1 cell CPT – qHTS for Inhibitors of human tyrosyl-DNA phosphodiesterase 1 (TDP1): qHTS in cells in presence of CPT. hit rate 12% among 420,000. chicken DT40 Tdp1-/-;hTDP1 cells + 20 nM CPT, ATP luminescence, 48 h. Potency, µM (top dose mostly 46.2 µM), for inactives: at the top dose activity change, negative = growth inhibition, hits mostly inhibitors; also: nearly all actives have a fitted effect of over 55% in size
#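 Cell growth measured by CellTiter-Glo luminescence after a minimum 48 h, 37 C compound exposure with 20 nM CPT in Tdp1-knockout DT40 cells stably expressing hTDP1, seeded 400/well; qHTS titration format.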
# DT40 TDP1 no CPT – qHTS for Inhibitors of human tyrosyl-DNA phosphodiesterase 1 (TDP1): qHTS in cells in absence of CPT; Potency, µM (highest dose often 46.2 µM), for the others: at the highest dose activity change, negative = growth inhibition, most hits filed as inhibitors; hit rate 15% among 420,000; DT40 Tdp1-/- hTDP1 cells, no CPT, ATP luminescence, 48 h; also: nearly all actives have a fitted effect of over 55% in size
#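 Readout: luminescence from CellTiter-Glo after 30 min in the dark at RT. Cells: DT40 Tdp1-/- with stable hTDP1, 400/well. Exposure: compounds alone, ≥48 hr, 37 °C.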
# HT1080-NT tox – qHTS for induction of synthetic lethality in tumor cells producing 2HG: qHTS for the HT-1080-NT fibrosarcoma cell line; HT-1080-NT fibrosarcoma viability, CellTiter-Glo ATP luminescence, 48 h; Potency, µM (titrated, usually from 46.1 µM), inactives show at the highest dose activity, negative = less viability, hits mostly cytotoxic; hit rate 1.6% among 360,000; AID 686970, 2013;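 also: NT is the 2HG producing partner of a matched IDH1 knockdown line; 0% = DMSO-treated cells and -100% = media-only wells without cells; nearly all actives have a fitted effect of over 55% in size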
#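 Compounds were tested in concentration-response format on HT-1080-NT cells for 48 hours at 37 degrees C. Cell viability came from CellTiter-Glo luminescence; curves were classified by r2, response magnitude and activity.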
# KB-3-1 cytotox – qHTS assay for MDR1-selective chemotherapeutics: Primary screen using the parental adenocarcinoma cell KB-3-1; KB-3-1 viability, CellTiter-Glo ATP luminescence, 72 h; Potency, µM (top dose mostly 46.1 µM), most hits filed as cytotoxic; hit rate 1.4% among 400,000; also: nearly all actives have a fitted effect of over 60% in size
#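 Multi-concentration cytotoxicity screen in KB-3-1 cells grown in DMEM lacking phenol red with 10% FBS. After 72 h at 37 °C with compound, ATP-dependent luminescence was recorded.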
# HT1080 IDH1KD tx – qHTS for induction of synthetic lethality in tumor cells producing 2HG: qHTS for the HT-1080-IDH1KD cell line; HT-1080 IDH1 knockdown viability, ATP luminescence, 48 h; Potency, µM (titrated, usually from 46.1 µM), for inactives: top-dose activity, negative = toxicity, hits mostly cytotoxic; hit rate 2% among 360,000;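 also: 0% = DMSO wells and -100% = cell-free medium wells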
#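 Luminescent ATP read-out (CellTiter-Glo, 10 min at room temperature) after 48 h compound exposure at 37 °C gave viability of IDH1-knockdown HT-1080 cells. Activity was normalised to DMSO and cell-free wells, then fitted as concentration-response curves.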
# Numbers without * were called inactive; i = inactive; ? = inconclusive; . = not tested or not shown; [ ] = dose if it differs, or a comment. Calls follow the shape of the dose curve; as a rule, active = well fitted curve in the direction sought with a large enough effect; inconclusive = small, poorly fitted or top-dose-only effect, or another doubt; inactive = no such curve, though single readings can be large; an effect the other way counts as inactive or inconclusive. Unless noted, % is scaled to controls: 0 for no effect and ±100 for the full control effect; potency is read from the fitted curve at half-maximal effect.
SMILES,KB-V1 cytotox,TDP1 cell CPT,DT40 TDP1 no CPT,HT1080-NT tox,KB-3-1 cytotox,HT1080 IDH1KD tx
CC(C)(C)NC(=O)C1CCN(c2nc3ccccc3nc2C(F)(F)F)CC1,i,-29.0%,?,.,i,.
CCOC(=O)C1(Cc2cccc(Cl)c2)CCCN(C(=O)c2ccoc2C)C1 (stereo unspecified),i,20.6µM*,18.4µM*,-1.6%,i,-6.6%
CC(=O)N1CCC(C(=O)N2c3ccccc3N=C(c3ccc4c(c3)OCO4)C2C(=O)NCc2ccccc2)CC1 (stereo unspecified),i,-20.9%,-24.0%,1.4%,i,9.5%
Cc1cc(/C=N/NC(=O)c2cc3ccccc3o2)c(C)n1C,i,14.6µM*,23.1µM*,-17.2%,i,-17.2%
CCN(CC)S(=O)(=O)c1ccc(-c2nnc(SCC(=O)N3c4ccccc4CC3C)o2)cc1 (stereo unspecified),?,20.6µM*,20.6µM*,-14.8%,i,-2.4%
COc1ccc(N2CCN(c3oc(-c4ccccc4C)nc3S(=O)(=O)c3ccccc3)CC2)cc1,i,11.6µM*,9.2µM*,.,i,.
N#Cc1c(-c2cccs2)cc(-c2ccccn2)nc1N,?,5.8µM*,5.8µM*,?,i,?
CCNS(=O)(=O)c1ccc(OCCNS(C)(=O)=O)cc1,i,-18.7%,?,4.2%,i,2.0%
COc1ccc(S(=O)(=O)N2CCCCC2)cc1NC(=O)CN(Cc1ccco1)Cc1ccco1,?,?,?,-16.4%,i,-8.4%
N#C/C(=C/c1ccc(O)c([N+](=O)[O-])c1)C(=O)Nc1ccccc1,?,4.11µM*,6.51µM*,?,18.4µM*,8.2µM*
COc1ccc(-n2c(SCC(=O)N3CCC(C)CC3)nc3c([nH]c4ccccc43)c2=O)cc1,?,-1.8%,2.3%,.,?,.
CSc1ccccc1NC(=O)CN(C)C(=O)CNC(=O)c1ccc(Oc2ccccc2)cc1,?,?,?,4.8%,i,5.7%
CCOC(=O)C1(Cc2cccc(OC)c2)CCN(Cc2cnc(N)nc2)CC1,i,10.3%,-15.5%,18.5%,i,6.4%
CCn1nccc1NC(=O)c1csc([C@@H]2C[C@H](O)[C@@H](CO)O2)n1,i,10.8%,-0.3%,11.3%,i,4.3%
CCN1/C(=C2/SC(=S)N(NC(C)=O)C2=O)Sc2ccc(Cl)cc21,i,?,18.4µM*,4.8%,i,0.7%
Cc1nc2c(n1C1CCCCC1)C(=O)c1ccccc1C2=O,?,20.6µM*,14.6µM*,-1.0%,i,-4.8%
COc1cccc(CNc2nc3cc(-c4cscc4C)sc3c(=O)n2C)c1,?,?,20.6µM*,?,i,?
CCCCCCCCCCCCCCCC[n+]1ccc(/C=N/O)cc1,i,1.64µM*,1.64µM*,20.6µM*,2.91µM*,23.1µM*
CCOc1ccc(NC(=S)Nc2ccc(OCC)cc2)cc1,i,5.5%,-16.0%,28.0%,i,5.7%
Cc1nc(N2CCN(c3ccccn3)CC2)c2c(C)c(C(=O)N3CCN(c4ccccc4F)CC3)sc2n1,20.6µM*,?,20.6µM*,-25.2%,?,-3.7%
Cc1ccc([C@H]2C[C@@H](O)[C@H](n3cc(C4CC4)nn3)CN2CC2CCCCC2)cc1,i,?,18.4µM*,0.1%,i,4.9%
COC(=O)c1ccc(Oc2nc3c(c(=O)n(C)c(=O)n3C)n2CCC(C)C)cc1,i,?,23.1µM*,8.6%,i,11.9%
COc1ccc(CNc2ncnc3ccc(-c4cccc(NS(C)(=O)=O)c4)cc23)c(OC)c1,.,18.4µM*,14.6µM*,.,.,.
CCCCCCSc1ccc([C@H]2N[C@@](Cc3ccccc3)(C(=O)OC)[C@H]3C(=O)N(C)C(=O)[C@@H]23)cc1OC,i,?,?,0.0%,i,1.3%
O=C(O)C(C(O)c1ccccc1)[n+]1ccccc1 (stereo unspecified),i,-5.4%,-17.3%,13.8%,i,9.4%
SMILES,KB-V1 cytotox,TDP1 cell CPT,DT40 TDP1 no CPT,HT1080-NT tox,KB-3-1 cytotox,HT1080 IDH1KD tx
CCOC(=O)C1=C[C@@H](C(C)(C)C)N(S(=O)(=O)c2ccc(C)cc2)[C@H]1c1ccc(C)cc1,i,13µM*,11.6µM*,?,i,13µM*
COc1ccc2c(c1)CCc1c(C(=O)NCc3cccnc3)noc1-2,8.2µM*,-25.4%,?,13.4%,?,-1.5%
CCc1nc2c(OCC(N)=O)cccn2c1N(C)C(=O)C(C)C,i,-10.7%,-10.0%,?,i,11.3%
Cc1ccc(-n2nc(CC#N)c(C#N)c2N)cc1Cl,i,1.5%,-10.6%,2.7%,i,-0.6%
O=C(c1ccccc1)N1CCCCC1CCN1CCCCC1 (stereo unspecified),.,-29.4%,-4.5%,.,.,.
Cc1ccc(S(=O)(=O)N(C)Cc2ccc(C(=O)NN=C(CC(C)C)CC(C)C)cc2)cc1,2.31µM*,?,23.1µM*,4.6%,?,-21.2%
COc1ccc(NC(=O)C2Cc3c(-c4ccc(Cl)cc4)ccnc3O2)cn1 (stereo unspecified),?,14.6µM*,20.6µM*,?,i,?
COc1cccc(-c2ccc(O)c(CNCc3cccc(OC)c3OC)c2)n1,.,-5.0%[9.04 µM],?,.,.,.
O=C(Nc1cccc2ccccc12)N(CCO)C1CCS(=O)(=O)C1 (stereo unspecified),i,-6.0%,-8.4%,-0.6%,i,-4.3%
CC(C)CCn1c(N)c(S(=O)(=O)c2cccs2)c2nc3ccccc3nc21,20.6µM*,?,?,22.4µM*,i,?
Cc1ccc(-n2c(C)n[nH]c2=S)cc1C,i,3.0%,-0.3%,15.5%,i,21.2%
CC(C)(C)c1ccc(C(=O)NCC(=O)OCC(=O)Nc2ccc3c(c2)OCCO3)cc1,i,-3.7%,-7.7%,-0.5%,i,13.4%
